In the assay the test system is MDA-MB-468 breast. As to the kind of experiment: NCI-60 one-dose screen, 48 h (100 = growth as untreated, 0 = no growth, -100 = all killed). As to conditions: 10 µM unless noted.

About 83,000 compounds went through this panel and 20% of them were active in at least one assay; those are over-represented in the sample as a whole.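 Plates (96-well) were seeded with cells, treated with compound at one concentration, and incubated for 48 hours before percent growth was determined.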 A number with no mark means an inactive call. Activity calls are given as the source filed them. How the source made its calls: active means growth percent below 10; inactive means the rest.

As for `COc1cc2cc(Oc3ccc(NC(=O)Nc4cccc(C(F)(F)F)c4)cc3)c(C)nc2cc1OCCN(C)C`, the growth is 79.6%.
Consider `CCOC(=O)c1cn2ncnc(Oc3ccc(NC(=O)NC4CC4)c(Cl)c3)c2c1C`, for which the growth was 90.1%.
With `Cc1cc(C)c(NC(=O)c2sc3nc4c(cc3c2N)CCCC4)c(C)c1`, the growth is 47.9%.
On to `Cc1c(C(=O)C(SC(=S)N2CCOCC2)SC(=S)N2CCOCC2)nnn1-c1ccc([N+](=O)[O-])cc1`, for which the growth was 92.7%.
Regarding `N#CC1=C(c2ccc(Br)cc2)NC(SCC(=O)c2ccc(Br)cc2)NC1=O` (stereo not drawn), the growth was 113%.
`Cc1nn(-c2ccccc2)c2ncnc(N/N=C/c3cccc(O)c3)c12`: the growth was -0.147% (active).
With `O=C1/C(=C/c2ccccc2F)CNC/C1=C\c1ccccc1F` the figure was -59.7% (active); with `O=C(O)c1cn(C2CC2)c2cc(N3CCN(S(=O)(=O)c4ccc(Cl)c(Cl)c4)CC3)c(F)cc2c1=O`, -10.6% (active).
Consider `O=C(N/N=C/c1ccc(O)cc1O)c1cccc(Nc2ccnc(C(F)(F)F)c2)c1`, for which the growth was 43.1%.
As to `Cc1nc(-c2ccccc2)sc1CC#N`, the growth was 104%.
For `CCC(=O)Oc1cc(/C=C/C(=O)O[C@H]2C[C@H]3CN4CCc5c([nH]c6cc(OC)ccc56)[C@@H]4C[C@@H]3[C@@H](C(=O)OC)[C@@H]2OC)ccc1OC`, the growth was 71.3%.
On to `COc1ccccc1/C(C)=N/NC(=O)CSc1nc2ccccc2c(=O)n1Cc1ccc(S(N)(=O)=O)cc1`, for which the growth was 98.8%.
Regarding `Cc1c(O)c(=O)ccn1-c1nc2ccccc2s1`, the growth was 103%.
